From the OligoGym collection come the findings set out here.
Also: reference of the scale not given here.

The first assay concerns the target ZHX1. The assay is described as follows: pooled miR-30 sensor sort-seq; sequence = guide strand. Conditions: shRNA.
Take TTTTTTTACATATCTTGCCTGT: the sensor-assay potency score (higher = more potent) is -0.102.

Take TAACTATGTCTGTTCTAGCAAG: the sensor-assay potency score (higher = more potent) is -1.35.

Take TTCTTCTTCTCTGTAAACCAAG: the sensor-assay potency score (higher = more potent) was -1.18.

Sequence TTTCTCTTTAAACTTTTGGGGA showed a sensor-assay potency score (higher = more potent) of -0.716.

As to TTGTATTAGATTCAGAAGCTGA, the sensor-assay potency score (higher = more potent) is -0.592.

The target of a further assay is ZIC5. The description is as above. Conditions: shRNA.
For the sequence TGTATGAGTACGCTTGTGGATC, the sensor-assay potency score (higher = more potent) is -1.35.

As for TTGGTGGTGGTGTAGCCCGAGA, the sensor-assay potency score (higher = more potent) was -1.57.

Take TTGAGGTTGGTCACCTGAGGGG: the sensor-assay potency score (higher = more potent) is -0.565.

The sequence TAGTAGGGCTTGTCACTGGTGT came in with a sensor-assay potency score (higher = more potent) of -0.153.

The sequence TGAATCTTCATGTGCTTCCTCA displayed a sensor-assay potency score (higher = more potent) of -0.349.

Sequence TTTGTCACAGCCTCGAATCTTG came in with a sensor-assay potency score (higher = more potent) of -0.0738.

Take TCGAATCTTGCAGTAGTAGGGC: the sensor-assay potency score (higher = more potent) was determined as 0.408.

For TCATCTTCAGTCTCAGAGGTGG, the sensor-assay potency score (higher = more potent) is -0.487.

For TGTCATATTCTGAAGCGGCTGG, the sensor-assay potency score (higher = more potent) came to 0.253.

Regarding ATGAGTACGCTTGTGGATCTTG, the sensor-assay potency score (higher = more potent) was -0.744.

Take TTGCAGATGAGCTCCTGCTTGA: the sensor-assay potency score (higher = more potent) is -0.229.

The next assay addresses ZKSCAN4. The description is as above. Conditions: shRNA.
Sequence TGAGCTGTGACTGAAGACCTTA came in with a sensor-assay potency score (higher = more potent) of 0.0781.

The sequence TACCATTGCATCTTCTCTGCAG showed a sensor-assay potency score (higher = more potent) of 0.382.

For the sequence TTCCACAGTCTTCACATTCATA, the sensor-assay potency score (higher = more potent) was -1.13.

For TGAACTTTGAGCAAAACTCTTT, the sensor-assay potency score (higher = more potent) is -0.0856.

TTTAGGTCCTACAACTTCCAGA: the sensor-assay potency score (higher = more potent) was -0.127.

Sequence TTTATCACCATGAATCCTCTGA showed a sensor-assay potency score (higher = more potent) of 0.54.

TTGACTGGAGGCAAGTCCCTGC: the sensor-assay potency score (higher = more potent) turned out to be 0.176.

In the case of TTCATGCTTGAACAGAGCCTTC, the sensor-assay potency score (higher = more potent) is -1.41.

In turn, TAGTCTGTATTTCACCACCAAG returned a sensor-assay potency score (higher = more potent) of -1.77.

TTCTGCTTTCTTTGTAACCTGC had a sensor-assay potency score (higher = more potent) of -0.00454.

With AACCTGGAGAACTCTATCGTGT, the sensor-assay potency score (higher = more potent) was -0.756.

For TTCAATAAGACTTCTATTCCGT, the sensor-assay potency score (higher = more potent) was found to be 0.355.

For the next assay, the target named is ZMAT2. The description is as above. As to conditions: shRNA.
With TACCTCTGCAATCTGTGCCCTC, the sensor-assay potency score (higher = more potent) is -0.418.

For the sequence TTGGATTCCAAGTCCACCTTGT, the sensor-assay potency score (higher = more potent) was determined as 0.567.

Regarding TTCTCTGATGTTTCTTTCCATT, the sensor-assay potency score (higher = more potent) was -1.41.

Take TTCCTCAAAATCATAATCCTTC: the sensor-assay potency score (higher = more potent) was 0.481.

In turn, TTTCTCTTTCTTGTACGCTTTG came in with a sensor-assay potency score (higher = more potent) of -0.653.

The sequence AAAATCATAATCCTTCTGCTTC gave a sensor-assay potency score (higher = more potent) of -0.213.

TTTCTTGTACGCTTTGGCCTTT: the sensor-assay potency score (higher = more potent) was -0.519.

Turning to TTCTCTTTCTTGTACGCTTTGG, the sensor-assay potency score (higher = more potent) was -0.566.

TTTATTGGGAACTCAGGTGGGC yielded a sensor-assay potency score (higher = more potent) of 0.402.

TTCTTTTCTCTCTCTTCCGTGA displayed a sensor-assay potency score (higher = more potent) of -0.461.

The sequence TTCTTGTTGACCTCAAAACGTT showed a sensor-assay potency score (higher = more potent) of -0.905.
